This passage reports inhibition results from PubChem BioAssay.

Values without a mark were called inactive. No rule for the calls is given here.

The target in this experiment is Pantothenate synthetase (Mycobacterium tuberculosis (strain ATCC 25618 / H37Rv)) (UniProt P9WIL5). Put plainly: Recombinant Mtb pantothenate synthetase (PanC) inhibitors, coupled enzyme, confirmatory (AID 375).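 Also: 0% = full reaction with vehicle and 100% = no enzyme background.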 As to conditions: coupled enzyme assay; at 10 µM, active compounds read high.
Chain of Pantothenate synthetase (Mycobacterium tuberculosis (strain ATCC 25618 / H37Rv)) (P9WIL5 whole entry, looked up): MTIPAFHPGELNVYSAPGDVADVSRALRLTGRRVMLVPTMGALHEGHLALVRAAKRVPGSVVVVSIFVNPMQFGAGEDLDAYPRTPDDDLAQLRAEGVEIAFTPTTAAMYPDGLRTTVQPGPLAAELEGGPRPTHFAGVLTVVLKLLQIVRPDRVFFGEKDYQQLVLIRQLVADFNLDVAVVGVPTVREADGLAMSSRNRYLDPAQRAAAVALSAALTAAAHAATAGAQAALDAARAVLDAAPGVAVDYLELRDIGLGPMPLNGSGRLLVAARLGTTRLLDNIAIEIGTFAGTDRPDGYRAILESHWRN
For the molecule `CCC1CCCCN1CCCNC(=O)CC1Oc2ccc(C)cc2NC1=O` (stereo not given), the inhibition is 0%.
The result for `COCCn1c(SCC(=O)N(C(C)C)C(C)C)nnc1-c1cc2ccccc2cc1O` reads 0%.
The figure for `CC(C)CNC(=O)C1C2C=CC(C2)C1C(=O)O` (stereo not given) is 7%; for `CC1=C(C)[N+](=O)C2CCCCC2N1[O-]` (stereo not given) it is 3%; for `O=C(OCC(=O)c1ccc[nH]1)c1ccc(S(=O)(=O)N2CCCCC2)cc1` it is 1%.
The result for `Cc1coc2cc3oc(=O)c4c(c3cc12)CCC4` reads 11%.
As for `CN(C(=O)C1CCCO1)c1nnc(-c2ccncc2)s1` (stereo not given), the inhibition was 1%.
Turning to `CCCCOC(=O)CSc1nc2c(cc1C#N)C(=O)CC(C)(C)C2`, the inhibition was 0%.
Take `N#CC1=C(N)S[C@H](C(=O)C23CC4CC(CC(C4)C2)C3)[C@H]1c1ccncc1`: the inhibition is 0%.
The figure for `C=CCN1C(=O)/C(=C2/Sc3ccccc3N2C)SC1=Nc1c(C)n[nH]c1C` is 1%.
In the case of `C[N+](C)(C)CCOP(=O)([O-])OC[C@H](O)CO`, the inhibition was 1%.
`CCOc1ccc(N(CC(=O)NCc2cccc(OC)c2)S(=O)(=O)c2c(C)noc2C)cc1`: the inhibition was 6%.
The figure for `O=C(NCc1ccccn1)c1ccc2nc(-c3ccco3)c(-c3ccco3)nc2c1` is 1%.
Take `CCCOc1ccccc1C1CC(=O)Nc2cc3c(cc21)OCCO3` (stereo not given): the inhibition is 2%.
The result for `CCOC(=O)N1CCN(Cc2nc3c(c(=O)[nH]c(=O)n3C)n2Cc2cc(C)ccc2C)CC1` reads 0%; that for `CN(C)C(=O)N1CCN(C(=O)c2ccco2)CC1`, 0%; that for `CCOC(=O)c1[nH]c2ccccc2c1NC(=O)C(C)(C)C`, 0%.
On to `COC(=O)c1c(NC(=O)c2ccc(S(=O)(=O)N3CCOCC3)cc2)sc2c1CCN(C)C2`, for which the inhibition was 0%.
For `O=C(Cn1ncc2c1-c1ccccc1OC2)N1CCc2ccccc21`, the inhibition is 0%.
As to `O=C(CSc1ncccn1)NCc1ccccc1`, the inhibition was 0%.
For `O=C(Nc1ncnc2sc3c(c12)CCC3)c1ccco1`, the inhibition is 0%.
In the case of `Cc1ccc(Cn2c(C)nc3c(c2=O)c2nc4ccccc4nc2n3Cc2ccco2)cc1`, the inhibition is 0%.
`CCOC(=O)c1c2n(c3ccc(O)cc13)CCCCC2`: the inhibition is 0%.
Take `C=CCOc1nc(N2CCCC2)nc(N2CCCC2)n1`: the inhibition was 5%.
Turning to `O=S(=O)(NCC1CCCO1)c1cc(Cl)ccc1Br` (stereo not given), the inhibition was 0%.
With `Cc1cccc(C)c1NC(=O)CS(=O)CC(=O)NC1CCCc2ccccc21` (stereo not given), the inhibition is 12%.
The result for `CCS(=O)(=O)Nc1ccc(C(=O)CC2(O)C(=O)Nc3ccccc32)cc1` (stereo not given) reads 14%; that for `Cc1cc(C(=O)NCCCc2ccccc2)no1`, 10%; that for `COc1ccc2c(c1OC)C(=O)OC2CC(=O)c1ccc(O)cc1` (stereo not given), 0%.
Turning to `O=C(Cn1cnc2c(nnn2Cc2ccc(Cl)cc2)c1=O)NCC1CCCO1` (stereo not given), the inhibition is 0%.
Consider `CC(=O)c1coc2ccc(OCC(=O)O)cc12`, for which the inhibition was 0%.
For the molecule `CCCCCn1c2nc3ccccc3nc2c2c(=O)n(CC(C)C)cnc21`, the inhibition was 7%.
The result for `O=C(NCCc1c[nH]c2ccccc12)c1cnc2n(c1=O)CCS2` reads 1%.
The result for `CCOc1ccc(-c2nc(N)ncc2-c2ccccc2)c(O)c1` reads 0%.
In the case of `Cc1nc2ccc(S(=O)(=O)NC(C(=O)N3CCCC3)C(C)C)cc2s1` (stereo not given), the inhibition is 0%.
The figure for `Cc1ccccc1OCc1nnc2n1CC(C)S2` (stereo not given) is 0%; for `Cc1ccnc(NC(=O)C2CCCN(S(=O)(=O)c3cnc[nH]3)C2)c1` (stereo not given) it is 0%; for `COc1ccc(CC(NC(C)=O)C(=O)NC2CCN(c3nc(C)cc(C)c3C#N)CC2)c(OC)c1` (stereo not given) it is 0%.
Consider `Cc1nc(C)c(C(=O)Nc2ccc(C)c(F)c2)o1`, for which the inhibition is 5%.
Regarding `Cn1nc(C(=O)N2CCOCC2)c2ccccc2c1=O`, the inhibition was 0%.
